{"source": "PubChem BioAssay (NCI)", "note": "This is part of a sample that, as a whole, favours compounds with a hit. Of some 79,000 tested, about 15% had one in any assay. Unmarked numbers belong to inactive results. No stated cut-off is given here; in the data, active means growth inhibition above about 70%; inactive means the rest.", "data": [{"assay": "NCI Yeast Anticancer Drug Screen. Data for the bub3 strain (AID 167)", "details": "S. cerevisiae bub3 mutant strain, at 50.0 µM, stronger effect = higher value", "in_short": "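Growth of a checkpoint-deficient yeast mutant is measured after compound exposure. Values represent inhibition relative to vehicle.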", "units": {"growth inhibition": "%"}, "values": [{"smiles": "Cc1ccc(S(=O)(=O)/N=C2\\CCN(S(=O)(=O)c3ccccc3)N2S(=O)(=O)c2ccc(C)cc2)cc1", "growth inhibition": 11.8}, {"smiles": "C=C1C(OC(C)=O)CC(OC(C)=O)C2(C)C(OC(C)=O)C(OC(C)=O)C3=C(C)C(OC(=O)/C=C/c4ccccc4)CC(C(OC(C)=O)C12)C3(C)C", "note": "(configuration not stated)", "growth inhibition": 20.6}, {"smiles": "CCN(CC)c1nc(Cl)nc(C(N)=O)c1N", "growth inhibition": -1.2}, {"smiles": "CO/N=C(\\C(=O)N(C)n1cnnc1)c1csc(NC(c2ccccc2)(c2ccccc2)c2ccccc2)n1", "growth inhibition": 18.8}, {"smiles": "CC(=O)NNC(=S)N/C=C(\\C#N)C(=O)c1ccc2ccccc2c1", "growth inhibition": -25.5}, {"smiles": "CCCCCCCCC(=O)c1ccc(N=Nc2ccc(OCC)cc2)cc1", "growth inhibition": 3.15}, {"smiles": "CCC(CCCN)Nc1cc(OC)cc2c(C)ccnc12", "note": "(configuration not stated)", "growth inhibition": 21.2}, {"smiles": "COc1ccc2cc(NC(=O)N/N=C\\c3ccc(Cl)cc3)ccc2c1", "growth inhibition": 27}, {"smiles": "CSc1ccc(NC(=O)Nc2cc(C)c(C)cc2C)cc1", "growth inhibition": 14.5}, {"smiles": "CC1(C)C2CCC(=O)C1CC2", "note": "(configuration not stated)", "growth inhibition": -37.4}, {"smiles": "C=C(Br)CN=CN(C)C", "growth inhibition": -10.1}, {"smiles": "CC12CCC(CC1)C2(C)C", "growth inhibition": 4.75}, {"smiles": "O=C(OC1CCCC1OC(=O)c1ccccc1)c1ccccc1", "note": "(configuration not stated)", "growth inhibition": 12.2}, {"smiles": "ClCCCc1ccccc1C1=NCCc2ccccc21", "growth inhibition": -14.7}, {"smiles": "Cc1cc(Cl)cc(C(=O)O)c1O", "growth inhibition": -8.05}, {"smiles": "CC(=O)n1cc2cc([N+](=O)[O-])ccc2n1", "growth inhibition": -1}, {"smiles": "COc1ccc2ccc3c(c2c1)C(=O)C(CC(N)=O)C3", "note": "(configuration not stated)", "growth inhibition": -4.1}]}]}
